Results reported in the supplement of paper PMC6555819.

Assays:
Assay in all cases: PBM binding z-score (relative to random genomic background probes); higher = stronger binding; sequences stand for … in GC…GCGATTGACAGCGTAGAATGAAGG
[1] = system: PPARg:RXRa DBDmut IVT, anti-RXR (DBD mutation: RXRa K156A/R161A, NR concentration 270 nM, RXRa partner concentration 90 nM)
Procedure, shortened: (§1)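 Antibodies against each partner of ligand-free nuclear receptor dimers (one per run) detected binding on custom Agilent 4×180K protein-binding microarrays after 1 h incubation. The double-stranded probes had 34-nt variable regions carrying direct-repeat seeds, single-nucleotide variants, half-site ablations and random human genomic background sequences. Binding z-scores, from regression-normalized fluorescence, use the random background probes as reference.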

[2] = system: PPARg:RXRa IVT, anti-PPARg (NR concentration 270 nM, RXRa partner concentration 90 nM)
Procedure, shortened: as §1

[3] = system: PPARg DBDmut:RXRa IVT, anti-PPARg (DBD mutation: PPARg1 K132A/R137A, NR concentration 270 nM, RXRa partner concentration 90 nM)
Procedure, shortened: as §1

[4] = system: PPARg DBDmut IVT, anti-PPARg (DBD mutation: PPARg1 K132A/R137A, NR concentration 270 nM)
Procedure, shortened: as §1

[5] = system: PPARg homodimer (NR concentration 180 nM)
Procedure, shortened: as §1

[6] = system: PXR:RXRa (NR concentration 270 nM, RXRa partner concentration 90 nM)
Procedure, shortened: as §1

[7] = system: PXR homodimer (NR concentration 270 nM)
Procedure, shortened: as §1

[8] = system: RARa:RXR (NR concentration 270 nM, RXRa partner concentration 90 nM)
Procedure, shortened: as §1

[9] = system: RARa homodimer (NR concentration 270 nM)
Procedure, shortened: as §1

[10] = system: RARb:RXRa (NR concentration 270 nM, RXRa partner concentration 90 nM)
Procedure, shortened: as §1

Sequence | PBM binding z-score [1] | PBM binding z-score [2] | PBM binding z-score [3] | PBM binding z-score [4] | PBM binding z-score [5] | PBM binding z-score [6] | PBM binding z-score [7] | PBM binding z-score [8] | PBM binding z-score [9] | PBM binding z-score [10]
TTACTAAGGTGAAGGTCGTTGATCCCTCTGTAGA | 3.98 | 4.68 | 1.15 | 0.702 | 1.39 | 1.84 | 0.493 | 2.6 | 0.0273 | 2.58
GCGAATGGGGCATCAGCAGGTTACCATAACTTAA | 0.757 | 0.63 | -0.741 | -0.65 | 0.165 | 0.102 | -0.437 | 0.532 | -0.444 | 0.614
GCGACTGGGGCAAAGCAGGTTACTATAAGGTTGG | 4.62 | 3.88 | 0.068 | -0.036 | 0.617 | 0.375 | -0.473 | 0.949 | -0.471 | 0.879
CCTACTCGGCCATTCAGAGGTCATTGATCATATG | 2.23 | 1.88 | 0.471 | 0.672 | 2.68 | 4.91 | 3.38 | 4.55 | 1.67 | 3.27
CGGACTAGGTCAGAACAGGACAGTGAAGGATGAT | 6.67 | 6.53 | 3.25 | 1.13 | 1.57 | 0.748 | 0.281 | 0.846 | 0.0596 | 2.68
ACTATTAGTTGAGACGAGGGCAACCGATAGGTTG | 0.0589 | 0.536 | 0.785 | 0.574 | 0.059 | 1.64 | 0.413 | 0.859 | 0.982 | 1.24
TCTCGGCGGACACGAAGGTCAGAGCTTTCCAGAG | 0.413 | 0.291 | -0.613 | -1.55 | 0.53 | 1.09 | -0.42 | 1.09 | -0.212 | 2.45
ACTTACGGGTCAACGAGGTTGTAGCACGCGTATA | 3.1 | 3.83 | 2.28 | 1.73 | 3.47 | 4.95 | 1.29 | 5.07 | 0.713 | 4.04
CGTCCAATGTCAAAGGTCAGTGAAGAGATGACGG | 0.671 | 3.16 | 0.777 | 0.834 | 4.53 | 4.53 | 0.54 | 6.27 | 2 | 4.36
ATATGTAGGTTAGCTGGGGTCATCCAGACTAGGC | 6.84 | 6.06 | 1.71 | 0.818 | 2.58 | 6.14 | 1.99 | 5.79 | 1.43 | 3.34
CCTACTGGGCCACGAAAGGTCAATGATTCAGTGA | 5.81 | 6.07 | 0.295 | -0.781 | 2.45 | 4.54 | 0.206 | 4.68 | 0.747 | 4.09
TAGCCCAGGTCATGCGGGCCAGTATAGTGTCGGC | 0.638 | 2.57 | -0.0508 | -0.838 | 0.868 | 2.52 | 0.093 | 3.04 | -0.161 | 3.74
ATCTCTACGTAACCAAGTTCAGTGAATGCCGAAC | -0.22 | 0.0113 | 0.854 | 0.806 | 0.739 | 1.29 | 1.4 | 0.427 | 0.401 | 0.836
CGTCCAAGTTCATAGGAGGTCAGTGAAGACAGAT | 0.698 | 1.81 | 0.494 | 0.544 | 3.04 | 6.14 | 9.37 | 4.07 | 1.68 | 4.14
TAGCCTAGGTCATGAGGGCCAGTATAGTGTCGGC | 2.17 | 3.05 | 0.44 | -0.29 | 0.909 | 1.6 | -0.521 | 2.56 | -0.556 | 3.8
CCGACTGGGGCAGAAAAGTTACCATACCATCCGG | 1.36 | 0.746 | -1.85 | -1.61 | 0.0393 | -0.593 | -0.395 | -0.848 | 0.0243 | -0.0999
CGTCCAAGGTCATCGGAGGTCAGTGAAGACAGAT | 3.14 | 4.14 | 0.99 | 1.08 | 6.99 | 7.33 | 7.36 | 6.63 | 3.02 | 5.5
CCTAGTAGGCCAATCTGGGTCACTCAAGGCTTGA | 6.2 | 6.35 | 0.0197 | -0.994 | 0.502 | 1.07 | -0.356 | 1.39 | -0.858 | 1.78
ATCTCTAGGTAATACTCAGTTCAGTGAAGAACGC | 2.77 | 1.87 | 1.44 | 1.47 | 1.53 | 1.58 | 2.24 | 0.858 | 2.17 | 0.79
CGTCAAAGTTCAACTAAGGTAACGGAAAGCACGC | 0.353 | 2.18 | 0.489 | 0.064 | 3.4 | 5.37 | 3.68 | 3.89 | 1.31 | 5.45
CCTAGCAGGCCCATCTGGGTCACTCAAGGCTTGA | 0.547 | 2.42 | -1.01 | -1.83 | 0.0647 | 0.362 | -0.496 | 1.21 | -0.257 | 0.978
ACTATTAGTTGAGACGAGGGCAGCCGATAGGTTG | 0.368 | 0.416 | 0.598 | 0.645 | 0.479 | 0.456 | -0.0477 | 0.335 | 0.445 | 0.854

Sequence | PBM binding z-score [1] | PBM binding z-score [2] | PBM binding z-score [3] | PBM binding z-score [4] | PBM binding z-score [5] | PBM binding z-score [6] | PBM binding z-score [7] | PBM binding z-score [8] | PBM binding z-score [9] | PBM binding z-score [10]
CCTATTAGTTGACCATAAGGGCAACAGAAGCTCG | 0.409 | 0.628 | -0.0621 | 0.417 | 1.95 | 0.896 | 0.847 | 1.15 | 1.6 | 1.42
CGAACGAGGGCACGAGTTGATAGCAAATGCCGAT | 3.89 | 3.93 | 0.0277 | -0.0688 | -0.0293 | 0.738 | 0.271 | 1.12 | -0.123 | 2.6
ATCTCTAGGTACCCAAGTTCAGTGAATGCCGAAC | 0.72 | 1.02 | 0.772 | 0.793 | 0.883 | 1.76 | 1.62 | 0.698 | 0.262 | 1
ACAGACCGGTGAGTGAAGGTAACTCAGCTGGACG | -0.439 | -0.283 | -0.662 | -1.09 | -0.786 | -0.593 | -0.655 | -0.54 | -0.997 | -0.197
TCTCGGAGGACACGAAAGGTAAGAGCTCGACATC | 1.28 | -0.239 | -1.14 | -1.23 | -0.641 | -0.211 | -0.673 | -0.135 | -0.792 | 1.59
CCGACTGGGTCAGAAAGGTTACCATACCATCCGG | 3.31 | 3.92 | 0.245 | -0.526 | 2.08 | 2.48 | 0.43 | 3.17 | 0.179 | 3.15
ACAATGAGGTTATTAAGATCAGGGAATTGCGGTC | 2.08 | 2.07 | 1.27 | 1.25 | 0.869 | 1.58 | 1.15 | 1.49 | 1.12 | 1.74
CAAACTAGGTCAAGAGGTCAGAGTCCGCTTCCCG | 8.57 | 8.53 | 2.77 | 1.17 | 6.51 | 5.04 | 0.812 | 6.67 | 3.26 | 5.15
TTACCAATGTGAGCTGAGGTCGTTGATCCAACTC | -0.252 | -0.0612 | 0.679 | -0.281 | -0.49 | 2.46 | 0.562 | 1.53 | -0.185 | 0.439
GGAGCGAGGGCAAGTTGATAGCAGAGTTTGATGG | 0.723 | 0.346 | -0.895 | -0.911 | 0.261 | 0.533 | 0.345 | 0.395 | -0.343 | 2.56
TCATATAGGTAATACAGGTGAAAATCGGCATCTA | 3.9 | 3.09 | 1.52 | 1.47 | 1.22 | 0.9 | 0.486 | 1.46 | 1.89 | 0.59
ATATGTACGTTAGCTGGGGTCATTCAGACTAGGC | 0.759 | 1.55 | 1.41 | 1.62 | 2.55 | 5.7 | 3.18 | 5.82 | 1.41 | 2.57
CGAACTAGGTCAAGGGCAGTGAATCTCCGCACGC | 7.67 | 8.29 | 1.07 | 0.971 | 1.46 | 1.14 | -0.131 | 1.86 | -0.096 | 4.13
CGAACTAGGTCAGAACAGGACAGTAAAGGATGAT | 7.08 | 7.22 | 1.86 | 1.17 | 1.1 | 1.02 | 0.0829 | 1.26 | 0.18 | 2.92
ACAGACAGGTGATGAACGTAACTCAGGCTATCAT | -0.0291 | 0.144 | 0.839 | 0.504 | -0.201 | -0.104 | 0.276 | -0.047 | 0.235 | -0.0365
CGTCAAAGTTCAACTAAGGTACCGTAAAGCACGC | 0.831 | 1.71 | 0.452 | 0.671 | 2.68 | 4.87 | 3.81 | 3.96 | 1.72 | 5.21
ATACCAAGGTGATTGTGAGGTCGTTGATACTAAC | 0.693 | 1.27 | 0.771 | 0.654 | 1.27 | 3.13 | 2.05 | 2.22 | 0.72 | 1.41
TTTGCTAGGTCAACGATGGTCAGCTAATCTGCTA | 4.45 | 5.11 | 0.599 | 0.434 | 0.874 | 1.46 | -0.501 | 2.15 | -0.298 | 4.13
TAGCCTAGGTCATTCGGGGGCCAGTATAGAAAGC | 2.62 | 4.33 | 2.22 | 5 | 1.93 | 3.84 | 0.257 | 3.92 | 0.944 | 3.99
ATCGAAAGGTCGACGGGGTGAGTATACACCGTTT | 0.683 | 2.19 | 1.15 | 0.814 | 2.18 | 3.64 | 1.33 | 4.46 | 0.456 | 3.98
TCGAGTAGGATACCAATGGGGCATTCAGCTTTCT | 1 | -0.141 | -0.244 | -1.29 | -1.04 | -0.677 | -0.988 | -1.18 | -1.27 | -0.402
ATATGTAGGTTATCGTGTCATTCAGTTTGCGCAT | 7.74 | 7.44 | 2.49 | 2.15 | 1.76 | 1.17 | 0.812 | 1.16 | 0.933 | 1.32
